Source: PubChem BioAssay (National Center for Advancing Translational Sciences (NCATS))
PNC assembly inh: perinucleolar compartment assembly inhibition. PC3M PTB-GFP, PNC prevalence imaging, 16 h; stronger effect = lower value. activity change (PNC), negative = inhibition, % at 10 µM. 3.1% of 140,000 active;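 active means readout at or below -70, meaning at least 70% loss of cells showing the perinucleolar compartment, a nuclear body marking cancer cells; inconclusive means readout between -30 and a set limit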;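 further: plate controls were DMSO wells for no effect and camptothecin positive control wells for full effect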
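Compounds are pinned in duplicate onto adhered PC3M cells stably expressing GFP-tagged PTB and incubated 16 h at 37 C. Cells are then fixed, nuclei stained with Hoechst, and PNC-positive cells counted.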
HPGD inh: inhibitors of human 15-hydroxyprostaglandin dehydrogenase (HPGD); 4.3% of 150,000 active; P15428; Potency, µM, for inactives: top-dose activity change, negative = inhibition, actives largely listed as inhibitors; purified HPGD, NADH fluorescence kinetic, PGE2 substrate; further: potency means the concentration at half of the fitted maximal effect
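20 nM HPGD preincubated 15 min at room temperature with compound in 50 mM Tris-HCl pH 8, 0.01% Tween 20. Started with 1 mM NAD+ and 30 uM prostaglandin E2; NADH fluorescence (360/450 nm) read 5 times over 30-s intervals, last minus first.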
ALDH1A1 inh: blocks purified human ALDH1A1 activity | AID 1030 | 7.3% of 220,000 active | Purified ALDH1A1, NADH fluorescence, propionaldehyde substrate | Potency, µM (series often up to 75.3 µM), inactives show top-dose activity, negative = inhibition, most hits filed as inhibitors;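 further: potency means the concentration at half of the fitted maximal effect; plate controls were no enzyme wells and a reference inhibitor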
Target sequence (P00352 whole entry, looked up): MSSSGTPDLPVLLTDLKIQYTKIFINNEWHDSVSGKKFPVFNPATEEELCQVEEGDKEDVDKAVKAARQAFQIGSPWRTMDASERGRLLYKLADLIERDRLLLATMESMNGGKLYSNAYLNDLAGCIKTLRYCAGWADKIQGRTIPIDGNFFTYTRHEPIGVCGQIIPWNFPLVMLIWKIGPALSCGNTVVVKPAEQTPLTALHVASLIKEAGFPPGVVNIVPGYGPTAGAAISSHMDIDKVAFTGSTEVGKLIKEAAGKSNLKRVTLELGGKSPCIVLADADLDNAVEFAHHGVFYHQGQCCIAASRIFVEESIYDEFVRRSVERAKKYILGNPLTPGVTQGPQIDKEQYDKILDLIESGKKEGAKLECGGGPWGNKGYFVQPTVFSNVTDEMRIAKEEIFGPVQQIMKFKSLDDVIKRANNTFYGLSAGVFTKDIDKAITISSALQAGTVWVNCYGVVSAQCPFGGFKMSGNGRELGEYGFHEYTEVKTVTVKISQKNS
* hit, by the source's call; ? = inconclusive; nt = no result shown; [ ] = another dose, or the depositor's remark. Hits are enriched below; roughly 11% of the tested compounds scored in any of these assays. Unless noted, the call rests on the fitted dose curve; in most records, active means well fitted inhibition curve with a large enough effect (not every such curve was filed as active); inconclusive means small, poorly fitted or top-dose-only effect, or another doubt; inactive means no such curve, though single readings can be large or run the other way. Unless noted, on the % scale 0 is the no-effect control and ±100 the full control effect.

SMILES	PNC assembly inh	HPGD inh	ALDH1A1 inh
Cc1ccc(C2C(C(=O)c3ccco3)=C(O)C(=O)N2c2nnc(C)s2)cc1 (configuration not stated)	?	-16.5%	1.6%
COc1ccc(C(NC(=O)c2ccccc2F)NC(=O)c2ccccc2F)cc1	1.4	-7.9%	3.4%
O=C(COC(=O)c1ccccn1)Nc1cc(Cl)ccc1Cl	23.5	-3.5%	-3.2%
CC(=O)c1ccc(N2CCN(C(=O)c3ccc4c(Cl)c5c(nc4c3)CCCC5)CC2)cc1	nt	nt	6.3%
COc1ccc(N2C(=O)CC(N3CCC(O)(c4ccc(Br)cc4)CC3)C2=O)cc1 (configuration not stated)	-6.4	-5.3%	2.1%
CC(O)C(=O)N/N=C/c1ccccc1C(=O)O (configuration not stated)	nt	nt	-4.0%
Oc1ccccc1C1=Nc2ccccc2N=C(c2ccco2)C1	-10.9	-12.1%	-2.3%
C=CCNC(=S)NNC(=O)c1ccc(OCCCC)cc1	-121.7*	-7.9%	0.3%
O=C(NN1C(=O)C2C3C=CC(C3)[C@H]2C1=O)c1cccnc1 (some centres not stated)	-97.5*	-6.7%	10.6%
Cc1nn(-c2ccccc2)c(C)c1NC(=O)COc1ccc(F)cc1Cl	-102.4*	-16.4%	?
Cc1ccc(NS(=O)(=O)c2cccc(C(=O)N/N=C/c3ccc4c(c3)OCCO4)c2)c(C)c1	-27.6	?	4.0%
CCC1CCCCN1C(=S)Nc1cccc(S(=O)(=O)N(C)C)c1 (configuration not stated)	nt	nt	-4.5%
Cc1cccc(-n2cc(CNCCN3CCOC3=O)c(-c3cccc(F)c3)n2)c1	nt	nt	0.4%
COc1ccc(CCC(=O)NCCc2cn3c(C)csc3n2)cc1	7.7	-6.2%	17.8µM*
Cc1ccc(-c2csc3nc(SCC(N)=O)n(Cc4ccccc4)c(=O)c23)cc1	3.1	-9.5%	10.1%
Cc1ccc(OCC(O)CN2C(=O)NC(C)(C)C2=O)c(C)c1 (configuration not stated)	nt	nt	9.8%
Cc1cccc(NC(=O)CN2C(=O)N/C(=C/c3ccc(-c4cccc(C(=O)O)c4C)o3)C2=O)c1	nt	nt	-0.8%
O=C(O)C1CC(=O)n2c(nc3ccccc32)S1 (configuration not stated)	15.0	-17.2%	25.1µM*
CCOC(=O)C1=c2/c(=C/c3ccncc3)c(N)c(C(=O)OC)n2C(=O)C(c2ccncc2)S1 (configuration not stated)	nt	nt	16.4%
Cc1nc2ccccn2c1C(=O)NNS(=O)(=O)c1ccc(C(C)(C)C)cc1	?	-1.2%	1.12µM*
Cc1ccc(/C=C2/C(=O)N=C(N)N2C)s1	2.6	-11.1%	4.2%
CCC(C)N1C(=O)/C(=C/c2c(NCCCOC(C)C)nc3c(C)cccn3c2=O)SC1=S (configuration not stated)	15.8	-9.7%	-6.6%
COc1ccc(-n2cc(CNCCc3cnc[nH]3)c(-c3cccc(F)c3)n2)cc1	nt	nt	3.7%
CC(=O)c1sc(Nc2nc(C)cc(C)n2)nc1C	-11.5	14.1µM*	0.891µM*
C=CCN(C(=O)Nc1ccc(Cl)cc1)C1CC(=O)N(c2ccc(OC)cc2)C1=O (configuration not stated)	?	-12.6%	-1.5%
SMILES	PNC assembly inh	HPGD inh	ALDH1A1 inh
Cc1cc(C)n(C(=O)CNC(=O)/C=C/c2ccccc2)n1	nt	nt	5.9%
O=C1Nc2ccccc2N(O)N1c1ccc(S(=O)(=O)N2CCCCCC2)cc1	-82.1*	0.1%	1.8%
CCn1c(COc2ccccc2Cl)nnc1SCC(=O)Nc1ncccc1C	19.3	1.3%	14.0%
Cc1cc(NC(=O)C2CCCCC2)nc2c1c(=O)oc1ccccc12	37.6	-19.3%	?
COc1ccc(CN2CCn3nc(C(=O)NC4CC4)cc3C2=O)cc1	nt	nt	-12.5%
CC(C)CO/N=C1/C[C@@H](O)[C@@H](O)[C@@H]2[C@@H]3C(=O)N([C@@H](C)c4ccccc4)C(=O)[C@H]3CC[C@H]12	nt	nt	1.9%[13.5 µM]
COC(=O)CSc1nc2ccc(NC(C)=O)cc2s1	15.8	-1.0%	11.2%
CCCCCn1c(CN2CCN(C(=O)OCC)CC2)nc2c1c(=O)[nH]c(=O)n2C	?	0.3%	11.2µM*
O=C(Cc1ccccc1)NS(=O)(=O)c1ccc(N=NN2CCOCC2)cc1	nt	nt	0.7%
Cn1c(=O)[nH]c(=O)c2c1nc(CN1CCN(c3ccc(F)cc3)CC1)n2CCc1ccccc1	-100.0*	-10.5%	-5.7%
Cc1cc(C)c(C)c(OCC(=O)NCC2CCCO2)c1 (configuration not stated)	-90.4*	?	-2.3%
O=C(/C=C/c1ccccc1)NC(=S)NNC(=O)c1cccnc1	29.6	-19.9%	-7.6%
OCCOCCN1CCN([C@@H](c2ccccc2)c2ccc(Cl)cc2)CC1	nt	-8.1%	-5.9%[20.9 µM]
N/C(=N\c1nc2c(c(=O)[nH]1)CCC2)Nc1ccccc1C(F)(F)F	-18.3	-2.8%	23.4%
CCOC(=O)c1cnc(-c2ccccc2)nc1Oc1ccc(OC)cc1	nt	nt	11.2µM*
